Measurements as given in PubChem BioAssay (NCI).
About 79,000 compounds went through this panel and 15% of them were active in at least one assay; those are over-represented in the sample as a whole. The source made the active and inactive calls. Cut-off read from the data, not from the text of the source: active = growth inhibition above about 70%; inactive = the rest.

How the values were obtained:
[1] = NCI Yeast Anticancer Drug Screen. Data for the rad50 strain (AID 155);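 note: 0% = growth of vehicle-only cultures of the same strain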; conditions: S. cerevisiae rad50 strain growth inhibition, stronger effect = higher value
Procedure, shortened: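 Relative growth inhibition (compound vs vehicle) was measured in yeast with a defined repair-gene alteration.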

[2] = NCI Yeast Anticancer Drug Screen. Data for the mec2-1 strain (AID 157); conditions: S. cerevisiae mec2-1 strain, stronger effect = higher value
Procedure, shortened: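 mec2-1 yeast strain, carrying an alteration in DNA damage repair or cell cycle control, was exposed to compounds; growth inhibition was measured relative to vehicle-treated controls.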

[3] = NCI Yeast Anticancer Drug Screen. Data for the sgs1 mgt1 strain (AID 161);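 note: 0% = growth of cultures given vehicle only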; conditions: S. cerevisiae sgs1 mgt1 strain, stronger effect = higher value
Procedure, shortened: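 Growth of a repair-deficient yeast mutant was monitored after compound treatment and expressed as inhibition relative to vehicle-treated cultures.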

[4] = NCI Yeast Anticancer Drug Screen. Data for the cln2 rad14 strain (AID 165);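 note: 0% = growth equal to vehicle treated cultures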; conditions: S. cerevisiae cln2 rad14 strain, stronger effect = higher value
Procedure, shortened: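 Yeast carrying cln2 and rad14 alterations (cell cycle control and DNA damage repair) were exposed to compounds. Growth inhibition was measured against vehicle-treated controls.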

[5] = NCI Yeast Anticancer Drug Screen. Data for the bub3 strain (AID 167); conditions: S. cerevisiae bub3 mutant strain, stronger effect = higher value
Procedure, shortened: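 Screening used yeast with an engineered genetic alteration affecting cell cycle control. Compound-exposed cultures were compared with vehicle cultures, and reduced growth was taken as inhibition.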

[6] = NCI Yeast Anticancer Drug Screen. Data for the mlh1 rad18 strain (AID 175); conditions: S. cerevisiae mlh1 rad18 strain growth inhibition, stronger effect = higher value
Procedure, shortened: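 Growth inhibition of the yeast strain was measured after compound exposure and expressed relative to vehicle-treated controls. The strain carries defined defects in DNA damage repair.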

[7] = at 5.0 µM (retest, dose inferred, filed as 0.5)
[8] = at 50.0 µM (retest, dose inferred, filed as 5.0)

Measured: growth inhibition

COc1cc(Nc2ccc(O)cc2)c2ncccc2c1
active: [1]; [8] 93% | [1]; at 50.0 µM 94.9% | [2]; [8] 97% | [3]; [8] 97% | [3]; at 50.0 µM 94.7% | [4]; [8] 89% | [5]; [8] 94% | [6]; [8] 96% | [6]; at 50.0 µM 94.5%
inactive: [1]; [7] 34% | [2]; [7] 18% | [2]; at 50.0 µM 69.2% | [3]; [7] 16% | [4]; [7] 5% | [4]; at 50.0 µM 21.1% | [5]; [7] 7% | [5]; at 50.0 µM 45.3% | [6]; [7] 33%

CN(C)CC(CN(C)C)C(=O)C1CCCCC1
inactive: [1]; [7] 25% | [2]; [7] 2% | [3]; [7] -9% | [4]; [7] 19% | [4]; at 50.0 µM 10.3% | [5]; [7] 7% | [5]; at 50.0 µM 23.2% | [6]; [7] 12%
active: [1]; [8] 90% | [1]; at 50.0 µM 81.2% | [2]; [8] 96% | [2]; at 50.0 µM 94.7% | [3]; [8] 71% | [3]; at 50.0 µM 76.8% | [4]; [8] 89% | [5]; [8] 98% | [6]; [8] 95% | [6]; at 50.0 µM 96.6%

Cc1ccc(C(=O)C(CN(C)C)CN(C)C)cc1C
active: [1]; [8] 83% | [1]; at 50.0 µM 87.6% | [2]; [8] 90% | [2]; at 50.0 µM 90.2% | [3]; [8] 88% | [3]; at 50.0 µM 90.1% | [5]; [8] 94% | [5]; at 50.0 µM 87.5% | [6]; [8] 91% | [6]; at 50.0 µM 87.8%
inactive: [1]; [7] 29% | [2]; [7] 12% | [3]; [7] 9% | [4]; [7] 24% | [4]; [8] 51% | [4]; at 50.0 µM 58.1% | [5]; [7] 20% | [6]; [7] 14%

O=C1OC(=O)c2cc([N+](=O)[O-])cc3cccc1c23
inactive: [1]; [7] 3% | [1]; at 50.0 µM 22.9% | [2]; [7] 13% | [2]; at 50.0 µM 36.2% | [3]; [7] 3% | [3]; at 50.0 µM 29.2% | [4]; [7] 22% | [4]; at 50.0 µM 36.6% | [5]; [7] 21% | [5]; at 50.0 µM 47.5% | [6]; [7] 8%
active: [1]; [8] 97% | [2]; [8] 99% | [3]; [8] 99% | [4]; [8] 98% | [5]; [8] 99% | [6]; [8] 99% | [6]; at 50.0 µM 76.7%

CCCCCN(CCCCC)C(=O)CCl
inactive: [1]; [7] -2% | [1]; [8] 30% | [1]; at 50.0 µM 68.6% | [2]; [7] -3% | [2]; [8] 15% | [2]; at 50.0 µM 53.5% | [3]; [7] -3% | [3]; [8] 10% | [3]; at 50.0 µM 69.2% | [4]; [7] 8% | [4]; [8] 7% | [4]; at 50.0 µM -6.75% | [5]; [7] 12% | [5]; [8] 58% | [6]; [7] -1% | [6]; [8] 23%
active: [5]; at 50.0 µM 82.5% | [6]; at 50.0 µM 85.3%

CC(=O)OCc1ccc([N+](=O)[O-])o1
active: [1]; [8] 78% | [1]; at 50.0 µM 96.3% | [2]; at 50.0 µM 98.3% | [4]; [8] 96% | [4]; at 50.0 µM 98.2% | [5]; [8] 73% | [5]; at 50.0 µM 98.9% | [6]; [8] 86% | [6]; at 50.0 µM 98%
inactive: [1]; [7] 2% | [2]; [7] -7% | [2]; [8] 22% | [3]; [7] 3% | [3]; [8] 67% | [3]; at 50.0 µM 64.3% | [4]; [7] 0% | [5]; [7] -2% | [6]; [7] 1%

OC(c1cc(-c2ccc(Cl)c(Cl)c2)nc2ccccc12)C1CCCCN1 (configuration not stated)
inactive: [1]; at 50.0 µM 38.2% | [2]; [8] 12% | [2]; at 50.0 µM 32.8% | [3]; at 50.0 µM 9.85% | [4]; [8] 29% | [4]; at 50.0 µM -14.2% | [5]; [8] 61% | [5]; at 50.0 µM 66.3%
active: [1]; [7] 95% | [1]; [8] 70% | [2]; [7] 100% | [3]; [7] 84% | [3]; [8] 77% | [4]; [7] 99% | [5]; [7] 99% | [6]; [7] 99% | [6]; [8] 92% | [6]; at 50.0 µM 88.5%

Cc1cc(-c2ccc(N=Nc3cc(S(=O)(=O)O)c4ccccc4c3N)c(C)c2)ccc1N=Nc1cc(S(=O)(=O)O)c2ccccc2c1N
inactive: [1]; [7] 19% | [1]; at 50.0 µM 64.6% | [2]; [7] 16% | [2]; [8] 60% | [2]; at 50.0 µM 52.1% | [3]; [7] 29% | [3]; [8] 69% | [3]; at 50.0 µM 66.8% | [4]; [7] 31% | [4]; [8] 48% | [4]; at 50.0 µM 30.6% | [5]; [7] 26% | [6]; [7] 32%
active: [1]; [8] 82% | [5]; [8] 73% | [5]; at 50.0 µM 73.7% | [6]; [8] 86% | [6]; at 50.0 µM 71%

S=c1nc(C(c2ccccc2)c2ccccc2)[nH][nH]1
inactive: [1]; [7] -2% | [1]; [8] 1% | [1]; at 50.0 µM 29.1% | [2]; [7] -1% | [2]; [8] 7% | [2]; at 50.0 µM 1.7% | [3]; [7] 10% | [3]; [8] 13% | [3]; at 50.0 µM 40.4% | [4]; [7] 0% | [4]; [8] -2% | [4]; at 50.0 µM 28.1% | [5]; [7] 1% | [5]; [8] 27% | [5]; at 50.0 µM 11.6% | [6]; [7] -3% | [6]; [8] 3% | [6]; at 50.0 µM 65.5%
